Bioassay records: PubChem, several laboratories
Shown are actives, neighbours in structure and some others; about 6.7% of the full set was active somewhere.
GDH-TPI inh = counter-screen for M. tuberculosis FBA inhibitors: GDH-TPI coupled enzymes. GDH-TPI coupled enzyme counterscreen, NADH absorbance. inhibition, % at 4.8 µM. actives 1.2% (n = 360,000). AID 588335; in the data active means inhibition above about 30%;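 further: 0% = DMSO wells and 100% = wells lacking the enzyme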
Bead autofluor = counter-screen for toxin protease inhibitors: compound fluorescence. fluorescence intensity (test concentration not listed). actives 3.1% (n = 360,000). compound autofluorescence counterscreen, microsphere flow cytometry; active compounds read high. AID 624483; in the data active means fluorescence intensity above about 16000; inconclusive means no clear call, values can overlap the other calls
BoNT F protease = blocks Botulinum neurotoxin F light chain protease; Multiplex microsphere protease cleavage assay, flow cytometry; actives 0.22% (n = 360,000); inhibition, % at 10 µM; in the data active means inhibition above about 35%, passing the limit was not always enough; inconclusive means no clear call, values can overlap the other calls; further: plate controls were buffer without enzyme for full effect and enzyme alone for no effect
Anthrax LF inh2 = inhibitors of Bacillus anthracis lethal factor protease | multiplex microsphere protease cleavage assay, LF | inhibition, % at 10 µM | actives 0.12% (n = 360,000) | AID 588501; further: plate controls were buffer without enzyme for full effect and enzyme alone for no effect
Mtb FBA inh = inhibitors of M. tuberculosis fructose-bisphosphate aldolase. P9WQA3. inhibition, % at 1 µM. actives 2.3% (n = 360,000). purified M. tuberculosis FBA, fluorescence read-out. AID 588726; in the data active means inhibition above about 27%;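 further: 0% = vehicle and 100% = reference inhibitor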
Target sequence (P9WQA3 whole entry, looked up): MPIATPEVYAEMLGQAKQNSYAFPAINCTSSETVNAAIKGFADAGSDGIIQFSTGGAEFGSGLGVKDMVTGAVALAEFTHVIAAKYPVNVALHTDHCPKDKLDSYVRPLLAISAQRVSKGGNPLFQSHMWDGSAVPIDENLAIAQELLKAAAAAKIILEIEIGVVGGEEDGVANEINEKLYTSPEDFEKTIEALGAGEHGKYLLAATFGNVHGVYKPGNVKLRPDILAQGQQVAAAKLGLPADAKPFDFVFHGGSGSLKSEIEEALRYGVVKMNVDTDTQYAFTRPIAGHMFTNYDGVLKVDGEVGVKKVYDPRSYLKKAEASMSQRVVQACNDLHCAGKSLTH
BoNT-A LC inh2 = BoNT A light chain protease inhibition | multiplex microsphere protease substrate cleavage, flow cytometry | inhibition, % at 10 µM | actives 0.17% (n = 360,000) | AID 588499; further: plate controls were buffer without enzyme for full effect and enzyme alone for no effect
* marks the source's active call; other numbers are inactive results; u = inconclusive; x = no result shown; + = active, no number. Unless noted, no stated cut-off is given here; in the data, active means inhibition above about 30%; inconclusive means no clear call, values can overlap the other calls; inactive means below that.

SMILES	GDH-TPI inh	Bead autofluor	BoNT F protease	Anthrax LF inh2	Mtb FBA inh	BoNT-A LC inh2
Cc1ccc(Cn2ccc(NC(=O)c3cc(-c4ccc(F)cc4)on3)n2)cc1	-6.4	24044*	-2.7	0.3	4.2	-1.4
COc1ccc(CC/C(=N\O)C2(O)CCCCC2)cc1	-1.3	24221*	-6.7	-3.3	-1.8	-1.5
Cc1ccc(-c2cc(C(F)(F)F)n3nc(C(=O)Nc4c(C)n(C)n(-c5ccccc5)c4=O)cc3n2)cc1	18.6	4416	-6.9	1.6	-4.1	-0.4
CCCn1c(/C=C/c2ccco2)nc2ccccc21	9.0	3012	-7.7	-0.4	8.8	8.7
CCOC(=O)c1ccc(N=C2NC(=O)CS2)cc1	5.8	23536*	0.7	-1.5	-0.6	-1.6
Cc1ccc(NC(=O)CCN2C(=O)C3C4CCC(C4)C3C2=O)cc1[N+](=O)[O-] (stereo not drawn)	6.5	4369	8.0	-3.3	3.5	1.2
Cc1ccc(-c2nc(N)n(C(=O)Cc3ccccc3)n2)cc1	1.1	4091	u	1.5	8.0	0.7
Cc1nn(Cc2ccccc2)c(C)c1NC(=O)c1cccs1	-2.9	10350	4.3	0.1	3.2	1.0
O=C(NC(=S)Nc1ccc(CN2CCOCC2)cc1)c1ccc(-c2cccc(Cl)c2)o1	12.1	5228	4.3	-6.1	0.5	0.1
COc1cccc(C(=O)n2cnnc2N)c1OC	-4.9	19978*	1.0	-1.8	-2.1	2.1
Cc1oc(-c2ccccc2Cl)nc1CSCC(=O)N1CCCC1	1.8	22629*	3.7	1.3	1.5	0.9
COc1cc(/C=N/Nc2cc(C)nc(NS(=O)(=O)c3ccccc3)n2)ccc1O	53.6*	4647	1.3	-1.3	0.4	-0.1
COCCC(=O)N1CCCC(C(=O)c2ccc3c4c(cccc24)CC3)C1 (stereo not drawn)	4.1	2437	-0.7	2.3	8.4	-0.2
O=C(CCCn1c(SCC(=O)NC2CCCCC2)nc2ccccc2c1=O)NCC1CCCO1 (stereo not drawn)	6.1	21817*	-1.4	-2.8	3.6	-0.2
CCN(CC)S(=O)(=O)c1ccc2oc(C(=O)Nc3ccc(OC)cc3OC)c(C)c2c1	19.8	24222*	-6.2	-1.7	2.2	-2.7
Cc1ccnc(NC(=O)CNC(=O)c2cccs2)c1	-0.7	x	x	x	-0.4	x
Cc1c(NC(=S)N/N=C/c2ccc(O)cc2)c(=O)n(-c2ccccc2)n1C	26.1	10815	-2.5	-0.6	-3.9	-0.4
CN(CC(=O)N1CCCC1)S(=O)(=O)c1cc(Cl)ccc1Cl	-8.1	22425*	-6.4	-0.3	-3.2	u
CN(Cc1ccncc1)C1CC(=O)N(c2ccc(Cl)cc2)C1=O (stereo not drawn)	3.8	2724	4.2	0.3	1.9	0.0
Cc1cccc(C(=O)N(C)c2nnc(-c3ccncc3)s2)c1	6.0	3275	15.3	0.0	-0.1	0.7
CCOC(=O)C1=C(C)NC(=O)NC1c1cn(-c2ccccc2)nc1-c1cccs1 (stereo not drawn)	-9.4	5987	-6.3	-0.9	3.1	-0.2
Nc1ccc2nc(-c3cccs3)[nH]c2c1	28.7	10181	-29.6	-5.8	+	-0.3
CC(C)(C)NC(=O)CN(Cc1ccccc1)S(=O)(=O)c1ccccc1	0.4	3352	0.9	9.4	4.5	0.4
COc1cc(C(=O)NCCNc2nc3cc(C)ccc3cc2C#N)cc(OC)c1OC	9.6	3699	13.8	13.0	12.7	2.8
CCCCN(CCCNC(=O)CN1C(=O)COc2ccccc21)c1ccccc1	-2.6	3833	u	u	-3.0	u
SMILES	GDH-TPI inh	Bead autofluor	BoNT F protease	Anthrax LF inh2	Mtb FBA inh	BoNT-A LC inh2
CCOc1ccc(CCN2C(=S)N([C@@H](CC(C)C)CN3CCCC3CN3C(=S)NC[C@@H]3Cc3ccc(O)cc3)C[C@@H]2Cc2ccccc2)cc1 (stereo partly drawn)	37.5*	3781	-7.7	-5.8	4.7	-0.2
CCCCCCCCOc1ccc(C(=O)O)cc1	5.6	4213	-9.4	-3.5	3.0	-0.4
NNC(=O)CSc1cccc2cccnc12	0.4	7717	-6.7	1.3	19.5	1.0
O=C(CC(C(=O)O)N1CCOCC1)Nc1ccc(Cl)cc1 (stereo not drawn)	-1.9	19713*	2.1	0.4	-1.5	1.0
CCc1ccc(N=C2NC(=O)/C(=C/c3cc(OC)c(OC)c(OC)c3)S2)cc1	30.4	3945	2.0	-11.5	0.6	-1.1
COc1ccc(CN(C(=O)CN2C(=O)COc3ccccc32)C2CCCC2)c(OC)c1	16.8	21877*	3.1	1.6	0.8	1.5
Cc1cc(C(=O)Nc2nc3c(s2)CCCC3)no1	9.5	23398*	-1.6	-6.6	-1.5	0.2
Cc1cc(-c2nc3ncccc3o2)ccc1N	45.4*	5011	-29.1	-4.6	+	-1.3
O=C(Nc1nc2cc3c(cc2s1)OCCO3)c1cccs1	37.7*	3630	-4.5	-0.9	3.8	-0.9
O=C1OC(c2ccc([N+](=O)[O-])cc2)=N/C1=C/N1CC2CC(C1)c1cccc(=O)n1C2 (stereo not drawn)	20.6	3515	2.4	-8.6	0.2	-0.4
CCOC(=O)c1nnn(-c2nonc2N)c1CSc1ccccc1	-7.7	22923*	3.8	-0.7	-0.7	0.7
O=C1CN(C(=O)CNCc2ccc(Cl)cc2)c2ccccc2N1	3.8	4475	5.3	-3.2	1.3	-0.8
CC[C@@H](C)[C@H](CN[C@H](CNC)[C@@H](C)O)NCCc1ccc(OC)cc1	0.0	4325	-3.6	-0.1	5.0	-0.6
C/C(=N\NC(=O)c1nn(C)c(C)c1Br)c1ccc(NC(=O)C2CCCC2)cc1	2.8	5272	1.4	-9.3	-3.0	1.0
O=C(Nc1ccccc1)N1CCNCC1	8.1	3577	-2.8	-5.4	0.5	-0.9
CCc1cc(=O)oc2c(CNCc3c(F)cccc3Cl)c(O)ccc12	11.2	3229	-16.2	-12.4	+	-1.4
CCn1cc(C(=O)NCc2ccco2)c(=O)c2cc(S(=O)(=O)N3CCCCCC3)ccc21	12.1	21862*	0.3	-4.1	-1.7	u
O=C(O)c1ccc(/C=N/Nc2ncc(Cl)cc2Cl)cc1	21.3	4154	-8.5	-9.2	-3.1	-4.4
Cc1cccc2c1=NC(=O)/C(=C/c1c(O)[nH]c(=O)[nH]c1=O)C=2	16.6	1992	3.6	-1.1	18.7	0.6
c1cc2cc(CNc3nc(NCC4CC4)nc4ccsc34)ccc2o1	6.2	3049	-6.8	5.2	-1.5	-0.4
CCOc1ccc(N2Cc3ncccc3C2=O)cc1	3.6	9767	-7.7	-0.8	0.8	-0.4
CCOc1cc(NC(=S)Nc2cccc(OC)c2)c(OCC)cc1NC(=O)C1CC1	7.8	23099*	-2.6	-2.5	0.9	-1.1
